Measured values from PubChem BioAssay (NCI).
Values joined by “and” are separate entries in the source; they are usually repeats but may differ in a detail not shown here. Equal entries are not always repeated. About 83,000 compounds went through this panel and 20% of them were active in at least one assay; those are over-represented in the sample as a whole.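 A percent growth of 40 corresponds to 60% growth inhibition; 0 means no net growth; -100 means all cells died. Active threshold: below 10.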 Active and inactive are the calls of the source.

Tests used:
Test in all cases: NCI-60 one-dose screen, 48 h (100 = growth as untreated, 0 = no growth, -100 = all killed)
Settings in all cases: 10 µM unless noted
DU-145 prostate = test system: DU-145 prostate
K-562 leukemia = test system: K-562 leukemia
MALME-3M melanoma = test system: MALME-3M melanoma
MDA-MB-231 breast = test system: MDA-MB-231 breast
RXF 393 renal = test system: RXF 393 renal
SF-268 CNS = test system: SF-268 CNS
SF-295 CNS = test system: SF-295 CNS
SF-539 CNS = test system: SF-539 CNS
UACC-257 melanoma = test system: UACC-257 melanoma
M14 melanoma = test system: M14 melanoma
HCT-15 colon = test system: HCT-15 colon
HT29 colon = test system: HT29 colon
SNB-75 CNS = test system: SNB-75 CNS
SNB-19 CNS = test system: SNB-19 CNS
U251 CNS = test system: U251 CNS
PC-3 prostate = test system: PC-3 prostate
SK-MEL-5 melanoma = test system: SK-MEL-5 melanoma
UACC-62 melanoma = test system: UACC-62 melanoma
LOX IMVI melanoma = test system: LOX IMVI melanoma
SK-MEL-28 melanoma = test system: SK-MEL-28 melanoma

SMILES	growth (DU-145 prostate)	growth (K-562 leukemia)	growth (MALME-3M melanoma)	growth (MDA-MB-231 breast)	growth (RXF 393 renal)	growth (SF-268 CNS)	growth (SF-295 CNS)	growth (SF-539 CNS)	growth (UACC-257 melanoma)	growth (M14 melanoma)	growth (HCT-15 colon)	growth (HT29 colon)	growth (SNB-75 CNS)	growth (SNB-19 CNS)	growth (U251 CNS)	growth (PC-3 prostate)	growth (SK-MEL-5 melanoma)	growth (UACC-62 melanoma)	growth (LOX IMVI melanoma)	growth (SK-MEL-28 melanoma)
COc1cc(/C=N/Nc2nc3c([nH]2)c(=O)n(C)c(=O)n3C)ccc1O	114% (inactive)	91.4% (inactive) and 106% (inactive)	88.5% (inactive) and 97.9% (inactive)	96.4% (inactive) and 107% (inactive)	122% (inactive) and 123% (inactive)	104% (inactive) and 109% (inactive)	115% (inactive) and 118% (inactive)	89.9% (inactive) and 104% (inactive)	102% (inactive) and 110% (inactive)	102% (inactive) and 108% (inactive)	105% (inactive)	97.7% (inactive) and 110% (inactive)	86.9% (inactive) and 88% (inactive)	112% (inactive) and 108% (inactive)	99.1% (inactive) and 104% (inactive)	99% (inactive) and 98% (inactive)	97.9% (inactive) and 104% (inactive)	91.9% (inactive) and 97.9% (inactive)	98.2% (inactive) and 116% (inactive)	108% (inactive) and 107% (inactive)
Cc1nnc(NC/C=C/c2ccccc2)s1	104% (inactive) and 106% (inactive)	87.9% (inactive) and 94.2% (inactive)	99.6% (inactive)	105% (inactive) and 120% (inactive)	102% (inactive)	102% (inactive) and 97.3% (inactive)	99.7% (inactive)	109% (inactive) and 101% (inactive)	96.9% (inactive)	101% (inactive) and 104% (inactive)	98.3% (inactive) and 104% (inactive)	107% (inactive) and 116% (inactive)	86.3% (inactive) and 103% (inactive)	108% (inactive) and 113% (inactive)	97.8% (inactive)	94% (inactive) and 99.5% (inactive)	101% (inactive) and 102% (inactive)	104% (inactive)	96.1% (inactive) and 97.5% (inactive)	104% (inactive) and 103% (inactive)
COc1ccc(NC(=S)Nc2ccccn2)cc1	93% (inactive)	87.1% (inactive)	80.6% (inactive)	99% (inactive)	121% (inactive)	90.7% (inactive)	94.6% (inactive)	109% (inactive)	104% (inactive)	106% (inactive)	98.6% (inactive)	107% (inactive)	152% (inactive)	98.9% (inactive)	93.6% (inactive)	97.2% (inactive)	98.9% (inactive)	103% (inactive)	89.8% (inactive)	110% (inactive)
CN(Cc1ccccc1)Cc1ccccc1	107% (inactive)	113% (inactive)	91.4% (inactive)	106% (inactive)	104% (inactive)	97.1% (inactive)	112% (inactive)	99.2% (inactive)	99.8% (inactive)	102% (inactive)	103% (inactive)	102% (inactive)	87.4% (inactive)	106% (inactive)	99% (inactive)	103% (inactive)	104% (inactive)	101% (inactive)	95.1% (inactive)	110% (inactive)
Oc1c(Cl)cc(Cl)cc1Sc1cc(Cl)cc(Cl)c1O	75.6% (inactive) and 29.3% (inactive) and 94.6% (inactive)	18% (inactive) and 8.54% (active) and 41% (inactive)	10.7% (inactive) and 11.3% (inactive) and 82.2% (inactive)	84.2% (inactive) and -21.8% (active) and 79.6% (inactive)	91.3% (inactive) and 16.1% (inactive) and 87.9% (inactive)	33.2% (inactive) and 21.9% (inactive) and 72.1% (inactive)	18.6% (inactive) and 15.7% (inactive) and 75.4% (inactive)	25.8% (inactive) and 93.6% (inactive)	56% (inactive) and -16.2% (active) and 77.3% (inactive)	69.1% (inactive) and 35% (inactive) and 105% (inactive)	8.23% (active) and 78.1% (inactive)	66.2% (inactive) and 15.8% (inactive) and 108% (inactive)	97.2% (inactive) and 55.2% (inactive) and 100% (inactive)	43.4% (inactive) and -0.0882% (active) and 74.5% (inactive)	48.8% (inactive) and 8.95% (active) and 71.5% (inactive)	10.7% (inactive) and 1.87% (active) and 48% (inactive)	48% (inactive) and 51% (inactive)	19.1% (inactive) and -29% (active) and 50.2% (inactive)	80.7% (inactive) and 41.3% (inactive) and 96% (inactive)	58.3% (inactive) and 27.8% (inactive) and 95.3% (inactive)
CCC(O)c1ccccc1 (stereo not given)	120% (inactive) and 118% (inactive)	96.8% (inactive) and 104% (inactive)	114% (inactive) and 111% (inactive)	95.9% (inactive) and 112% (inactive)	8.94% (active) and 98.9% (inactive)	113% (inactive)	95% (inactive) and 115% (inactive)	89.2% (inactive) and 105% (inactive)	135% (inactive) and 85.4% (inactive)	100% (inactive)	113% (inactive) and 105% (inactive)	104% (inactive) and 105% (inactive)	88% (inactive) and 97.5% (inactive)	110% (inactive) and 103% (inactive)	102% (inactive)	116% (inactive) and 102% (inactive)	107% (inactive) and 95.3% (inactive)	111% (inactive) and 97.7% (inactive)	104% (inactive) and 108% (inactive)	75.7% (inactive) and 98.6% (inactive)
CCc1c(CC(=O)O)c2cc(C)ccc2n1Cc1ccc(Cl)cc1	106% (inactive) and 105% (inactive)	152% (inactive)	95.1% (inactive) and 200% (inactive)	110% (inactive) and 100% (inactive)	76.8% (inactive)	96.3% (inactive) and 99.4% (inactive)	91.6% (inactive) and 84.9% (inactive)	97.4% (inactive) and 90.2% (inactive)	87.7% (inactive)	101% (inactive) and 85.4% (inactive)	99.2% (inactive) and 98.3% (inactive)	109% (inactive) and 117% (inactive)	84.1% (inactive) and 93.7% (inactive)	102% (inactive) and 90.6% (inactive)	107% (inactive) and 93.7% (inactive)	95% (inactive)	93.8% (inactive) and 97.2% (inactive)	84.9% (inactive) and 83.8% (inactive)	103% (inactive) and 101% (inactive)	129% (inactive) and 125% (inactive)
O=C(O)C1(C(=O)O)CCC1.[NH2-].[NH2-].[Pt+2]	127% (inactive) and 104% (inactive)	65.9% (inactive)	86.4% (inactive) and 94.2% (inactive)	94.4% (inactive) and 8.97% (active)	93.9% (inactive)	118% (inactive) and 96.4% (inactive)	103% (inactive) and 96.9% (inactive)	100% (inactive) and 89% (inactive)	102% (inactive) and 95.7% (inactive)	99.2% (inactive) and 104% (inactive)	102% (inactive) and 103% (inactive)	106% (inactive) and 89.3% (inactive)	84.7% (inactive) and 88.6% (inactive)	94.6% (inactive) and 99.2% (inactive)	102% (inactive) and 94.1% (inactive)	93.6% (inactive) and 78.5% (inactive)	101% (inactive) and 94.1% (inactive)	96.1% (inactive) and 95.3% (inactive)	95.9% (inactive) and 87.9% (inactive)	112% (inactive)
